From PubChem BioAssay (EPA / NIEHS)
Records with an inconclusive call do not appear. The source made the active and inactive calls. Rule for the calls: active = hit-call score of the fitted dose curve at least 0.9, where 1 is the maximum; inconclusive = response in the unintended direction; inactive = score below 0.9.

Tests used:
[1] = biological target: Neuropeptide Y receptor type 2 (Homo sapiens) (UniProt P49146); test: NVS_GPCR_hNPY2: NovaScreen (NVS) G Protein-Coupled Receptor Assay for human Neuropeptide Receptor Y2 (NPY2) (AID 2283277)
In short: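 Chemicals were first tested in duplicate at 25 uM, then actives in singleton concentration series to 50 uM. Tracer binding to SK-N-MC-derived protein measured cell-free after 1 h via filter scintillation; signal loss relative to DMSO.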

[2] = biological target: human Purinergic Receptor P2Y, P2RY1 (gene 5028) (UniProt P47900); test: NVS_GPCR_hPY2: NovaScreen (NVS) G Protein-Coupled Receptor Assay for human Purinergic Receptor P2Y (AID 2283281)
In short: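 Filtration scintillation readout of radioligand displacement on U937 extract, measured 1 h post-dosing. Single 25 uM duplicate screen, then singleton concentration series to 50 uM for chemicals passing threshold; DMSO as baseline.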

[3] = biological target: human Orphanin, Opioid Related Nociceptin Receptor 1 (ORL1), OPRL1 (gene 4987) (UniProt P41146); test: NVS_GPCR_hORL1: NovaScreen (NVS) G Protein-Coupled Receptor Assay for human Orphanin, Opioid Related Nociceptin Receptor 1 (ORL1) (AID 2283283)
In short: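 Cell-free binding using HEK293-derived receptor protein: radioligand displacement measured by filter scintillation 1 hour after dosing. Primary testing at 25 uM in duplicate, followed by singleton concentration series up to 50 uM; DMSO served as negative control.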

[4] = biological target: human Vasopressin 1A Receptor (V1A), AVPR1A (gene 552) (UniProt P37288); test: NVS_GPCR_hV1A: NovaScreen (NVS) G Protein-Coupled Receptor Assay for human Vasopressin 1A Receptor (V1A) (AID 2283284)
In short: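 Single-concentration duplicate screen at 25 uM, with concentration-response follow-up (top 50 uM) for actives. The assay measured displacement of a radioligand from human platelet-derived receptor after 1.5 h, detected by filtration and scintillation counting.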

Sequence of Neuropeptide Y receptor type 2 (Homo sapiens) (P49146 whole entry, looked up): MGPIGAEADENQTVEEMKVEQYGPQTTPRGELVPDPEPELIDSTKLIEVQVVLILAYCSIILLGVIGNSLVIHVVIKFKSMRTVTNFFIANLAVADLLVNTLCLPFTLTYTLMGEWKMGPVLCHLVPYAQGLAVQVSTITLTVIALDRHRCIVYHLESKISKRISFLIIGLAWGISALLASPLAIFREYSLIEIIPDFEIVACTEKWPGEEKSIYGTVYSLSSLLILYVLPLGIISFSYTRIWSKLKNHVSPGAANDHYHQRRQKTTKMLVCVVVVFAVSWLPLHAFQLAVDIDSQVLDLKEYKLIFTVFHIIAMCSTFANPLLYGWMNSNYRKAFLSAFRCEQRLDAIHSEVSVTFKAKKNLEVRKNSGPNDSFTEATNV
Sequence of human Vasopressin 1A Receptor (V1A), AVPR1A (gene 552) (P37288 whole entry, looked up): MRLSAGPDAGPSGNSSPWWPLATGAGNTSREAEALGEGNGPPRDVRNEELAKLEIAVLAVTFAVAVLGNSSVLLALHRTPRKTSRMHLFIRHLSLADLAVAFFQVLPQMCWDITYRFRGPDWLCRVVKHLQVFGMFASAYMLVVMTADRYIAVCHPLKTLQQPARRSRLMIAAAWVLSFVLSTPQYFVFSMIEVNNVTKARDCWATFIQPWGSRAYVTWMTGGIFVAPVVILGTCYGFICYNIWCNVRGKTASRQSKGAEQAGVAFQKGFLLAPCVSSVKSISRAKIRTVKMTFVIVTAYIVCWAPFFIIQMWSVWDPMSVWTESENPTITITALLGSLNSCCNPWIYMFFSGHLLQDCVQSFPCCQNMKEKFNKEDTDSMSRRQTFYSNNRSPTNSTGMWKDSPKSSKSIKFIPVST
Sequence of human Orphanin, Opioid Related Nociceptin Receptor 1 (ORL1), OPRL1 (gene 4987) (P41146 whole entry, looked up): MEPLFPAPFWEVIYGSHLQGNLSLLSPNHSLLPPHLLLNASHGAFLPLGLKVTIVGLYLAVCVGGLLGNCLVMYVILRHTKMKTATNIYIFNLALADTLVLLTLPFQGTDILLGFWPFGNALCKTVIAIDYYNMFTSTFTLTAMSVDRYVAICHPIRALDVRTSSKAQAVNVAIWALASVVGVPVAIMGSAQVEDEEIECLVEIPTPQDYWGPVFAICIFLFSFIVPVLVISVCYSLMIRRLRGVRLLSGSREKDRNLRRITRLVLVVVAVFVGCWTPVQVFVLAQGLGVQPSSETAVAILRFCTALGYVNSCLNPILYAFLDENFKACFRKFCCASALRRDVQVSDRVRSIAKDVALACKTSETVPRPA
Sequence of human Purinergic Receptor P2Y, P2RY1 (gene 5028) (P47900 whole entry, looked up): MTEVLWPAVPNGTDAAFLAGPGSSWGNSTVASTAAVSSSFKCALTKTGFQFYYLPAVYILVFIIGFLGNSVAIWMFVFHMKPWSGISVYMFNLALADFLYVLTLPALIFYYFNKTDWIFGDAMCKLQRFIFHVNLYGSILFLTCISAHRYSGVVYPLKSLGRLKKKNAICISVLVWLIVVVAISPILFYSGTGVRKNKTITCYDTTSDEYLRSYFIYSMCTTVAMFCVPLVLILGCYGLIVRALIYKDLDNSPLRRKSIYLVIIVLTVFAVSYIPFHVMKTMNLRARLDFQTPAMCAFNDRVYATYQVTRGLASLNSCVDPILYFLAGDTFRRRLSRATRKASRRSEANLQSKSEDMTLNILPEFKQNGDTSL

COc1nc(C)nc(NC(=O)NS(=O)(=O)c2ccccc2CCC(F)(F)F)n1
outcome [1]: inactive

CNC(=S)S
outcome [2]: inactive | AC50 [3]: 40.3 µM (active)

CCOc1cc(Oc2ccc(C(F)(F)F)cc2Cl)ccc1[N+](=O)[O-]
outcome [4]: inactive
